Data published in PubChem BioAssay (NCATS).
Values joined by “and” are separate entries in the source; they are usually repeats but may differ in a detail not shown here. Equal values may be shown once. Inconclusive results are not listed. Where a structure was tested more than once in an assay, its records may differ in their call. A number with no mark means an inactive call. Active and inactive are the calls of the source. Calls follow the shape of the dose curve; as a rule, active = well fitted activation curve with a large enough effect; inconclusive = small, poorly fitted or top-dose-only effect; inactive = no such curve, though single readings can be large or run the other way.

molecular target: Cellular tumor antigen p53 (Homo sapiens) (UniProt P04637); assay: Primary qHTS for small molecule compounds that upregulate eGFP-tagged delta133p53alpha (in N-terminal) cells. (AID 2060322); conditions: NCI-H358 eGFP-delta133p53alpha fluorescence, 24 h; activation: hits give high values; also: nearly all actives have a fitted effect of over 75% in size;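 as to activation: cells pre-induced with doxycycline then dosed without doxycycline; series mostly up to about 56 µM; 0% = DMSO vehicle and 100% = reference activator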
Sequence (P04637 whole entry, looked up): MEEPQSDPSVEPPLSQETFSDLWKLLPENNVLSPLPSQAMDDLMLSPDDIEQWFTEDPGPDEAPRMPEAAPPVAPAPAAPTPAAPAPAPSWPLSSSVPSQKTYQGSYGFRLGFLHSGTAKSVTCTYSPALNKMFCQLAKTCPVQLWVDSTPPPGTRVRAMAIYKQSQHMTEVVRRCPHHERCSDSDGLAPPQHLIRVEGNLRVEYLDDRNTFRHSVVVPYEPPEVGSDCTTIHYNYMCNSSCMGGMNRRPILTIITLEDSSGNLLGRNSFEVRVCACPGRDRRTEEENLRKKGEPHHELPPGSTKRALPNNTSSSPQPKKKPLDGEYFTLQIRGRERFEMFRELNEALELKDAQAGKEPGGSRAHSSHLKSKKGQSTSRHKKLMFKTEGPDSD
In short: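 NCI-H358 cells pre-induced 24 h with 10 ng/ml doxycycline for eGFP-delta133p53alpha, plated dox-free and exposed 24 h at 37C to titrated compounds. Fixed, Hoechst-stained; gated GFP peak intensity by laser scanning cytometry, normalized to DMSO (0%) and 57.5 uM 5-azacytidine (100%).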
Potency is read from the fitted curve at half-maximal effect.

Row | SMILES | activation | Potency
1 | O=C(O)C1=CC(=C(c2ccc(O)c(C(=O)O)c2)c2ccc(O)c(C(=O)O)c2)C=CC1=O | -71.6% | 
2 | O=c1oc(Cl)c(Cl)c2ccccc12 | 3% | 
3 | Oc1ccc(C2CNCc3sccc32)cc1O (centres undefined) | 8.23% | 
4 | C=CCN1CCc2c(cc(O)c(O)c2Br)[C@@H](c2ccccc2)C1 | -46.3% | 
5 | NS(=O)(=O)c1cc2c(cc1Cl)NC(C1CC3C=CC1C3)NS2(=O)=O (centres undefined) | -1.69% and -18.7% | 
6 | COC(=O)C1=C(C)NC(C)=C(C(=O)OC)C1c1ccccc1[N+](=O)[O-] | -16.4% and -36.9% | 
7 | Cc1nc2n(c(=O)c1CCN1CCC(c3noc4cc(F)ccc34)CC1)CCCC2O (centres undefined) | 3.58% | 
8 | COc1cc(N2CCC(N3CCN(C)CC3)CC2)ccc1Nc1ncc(Cl)c(Nc2ccccc2S(=O)(=O)C(C)C)n1 | 16.9% | 30.1 µM (active)
9 | CC(=O)N(O)CCCCCNC(=O)CCC(=O)N(O)CCCCCNC(=O)CCC(=O)N(O)CCCCCN | 41.2% | 1.36 µM (active)
10 | O=C(OCCN1CCOCC1)C1(c2ccccc2)CCCCC1 | -19.6% | 
11 | O=C(/C=C/c1ccc(O)c(O)c1)OCCc1ccccc1 | -0.816% | 
12 | CC(C)[C@H](C(=O)Nc1ccc(C(=O)NO)cc1)c1ccccc1 | 66.7% | 30.6 µM (active)
13 | O=C1N=C(O)CN1/N=C/c1ccc(-c2ccc([N+](=O)[O-])cc2)o1 | 5.02% and 6.04% | 
14 | O=C(NCC1CCCCN1)c1cc(OCC(F)(F)F)ccc1OCC(F)(F)F (centres undefined) | 9.6% | 27.3 µM (active)
15 | Clc1ccccc1CN1CCc2sccc2C1 | 16.7% | 17.2 µM (active)
16 | O=C(CCCCCCC(=O)Nc1ccc([C@H]2O[C@@H](CSc3nc(-c4ccccc4)c(-c4ccccc4)o3)C[C@@H](c3ccc(CO)cc3)O2)cc1)NO | 47.5% | 5.36 µM (active)
17 | CC(C)(C)c1onc(OCP(=O)(O)O)c1CC(N)C(=O)O (centres undefined) | 5.95% | 
18 | NNc1nncc2ccccc12 | 19.2% and 11.4% and 5.29% | 
19 | OCc1cc(C(O)CNCCCCCCOCCCCc2ccccc2)ccc1O (centres undefined) | 13.4% and 3.4% | 
20 | N#C/C(=C\c1ccc(O)c(O)c1)C(=O)c1ccc(O)c(O)c1 | -3.67% | 

Row | SMILES | activation | Potency
21 | O=c1cc(-c2ccccc2)oc2c(O)c(O)ccc12 | -43.5% | 
22 | COc1ccc(-c2cc3nccn3c(Nc3ncccc3C(N)=O)n2)cc1OC | 14.1% | 4.78 µM (active)
23 | CC1=C(CC(=O)O)c2cc(F)ccc2/C1=C\c1ccc(S(C)=O)cc1 (centres undefined) | 19.2% and 25% | 
24 | Cc1c(-c2ccc(O)cc2)n(Cc2ccc(OCCN3CCCCCC3)cc2)c2ccc(O)cc12 | -20.9% | 38.9 µM (active)
25 | COc1cccc2c1[C@@H]1CN(CCCCn3c(=O)[nH]c4c(sc5ncc(-c6ccccc6)nc54)c3=O)C[C@@H]1CO2 | -97.6% | 
26 | CCCCCCCCCC(=O)NC(CN1CCOCC1)[C@H](O)c1ccccc1 (some centres undefined) | -7.14% | 
27 | C=CCN1CCc2c(cc(O)c(O)c2Cl)C(c2ccccc2)C1 (centres undefined) | -14.2% | 
28 | Oc1ccc(/C=C/c2ccc(/C=C/c3ccc(O)cc3)c(Br)c2)cc1 |  | 3.38 µM (active)
29 | NC1(C(=O)O)CCc2cc(C(=O)O)ccc21 (centres undefined) | 7.39% | 
30 | C=CCN1CCc2cc(O)c(O)cc2C(c2ccccc2)C1 (centres undefined) | -43.2% | 
31 | COc1ccc(Br)cc1S(=O)(=O)NC(=O)/C=C/c1ccccc1Cc1ccc2ccccc2c1 | -15.8% | 
32 | Brc1c(Br)c(Br)c2n[nH]nc2c1Br | -52.8% | 
33 | Cc1cc2c(C(C)C)c(O)c(O)c(C=O)c2c(O)c1-c1c(C)cc2c(C(C)C)c(O)c(O)c(C=O)c2c1O | -36.4% | 24.6 µM (active)
34 | CC(C)n1nc(-c2cc3cc(O)ccc3[nH]2)c2c(N)ncnc21 | 17.6% | 21.3 µM (active)
35 | Cc1nc(N)sc1-c1ccnc(Nc2ccc(N3CCOCC3)cc2)n1 | -1.52% | 26.9 µM (active)
36 | NC1(C(=O)O)CC1 | -6.03% | 
37 | N#C/C(=C\c1ccc(O)c(O)c1)C(=O)NCCc1ccccc1 | -26.1% | 
38 | COc1cc(N2CCC(O)CC2)ccc1Nc1cc(Nc2ccccc2S(=O)(=O)C(C)C)c2cc[nH]c2n1 | -59.5% | 16.6 µM (active)
39 | Cc1coc2c1C(=O)C(=O)c1c-2ccc2c1CCCC2(C)C | 36.5% | 8.49 µM (active)
40 | CCCOc1ccc2nc(NC(=O)OC)[nH]c2c1 | 62.8% | 0.0685 µM (active)
